What was measured:
Experiment in all cases: log2 ratio of Biotin-Ahx-Ub-VS probe labelling (fragment/DMSO); higher = less target engagement (more negative = stronger competition), active = hit call of the paper (q ≤ 0.05, log2 ratio ≤ -1)
Conditions in all cases: compound concentration: 200 uM; treatment time: 3 h
USP42 = target: T1, USP42 (UniProt Q9H9J4)
T1 sequence (whole entry): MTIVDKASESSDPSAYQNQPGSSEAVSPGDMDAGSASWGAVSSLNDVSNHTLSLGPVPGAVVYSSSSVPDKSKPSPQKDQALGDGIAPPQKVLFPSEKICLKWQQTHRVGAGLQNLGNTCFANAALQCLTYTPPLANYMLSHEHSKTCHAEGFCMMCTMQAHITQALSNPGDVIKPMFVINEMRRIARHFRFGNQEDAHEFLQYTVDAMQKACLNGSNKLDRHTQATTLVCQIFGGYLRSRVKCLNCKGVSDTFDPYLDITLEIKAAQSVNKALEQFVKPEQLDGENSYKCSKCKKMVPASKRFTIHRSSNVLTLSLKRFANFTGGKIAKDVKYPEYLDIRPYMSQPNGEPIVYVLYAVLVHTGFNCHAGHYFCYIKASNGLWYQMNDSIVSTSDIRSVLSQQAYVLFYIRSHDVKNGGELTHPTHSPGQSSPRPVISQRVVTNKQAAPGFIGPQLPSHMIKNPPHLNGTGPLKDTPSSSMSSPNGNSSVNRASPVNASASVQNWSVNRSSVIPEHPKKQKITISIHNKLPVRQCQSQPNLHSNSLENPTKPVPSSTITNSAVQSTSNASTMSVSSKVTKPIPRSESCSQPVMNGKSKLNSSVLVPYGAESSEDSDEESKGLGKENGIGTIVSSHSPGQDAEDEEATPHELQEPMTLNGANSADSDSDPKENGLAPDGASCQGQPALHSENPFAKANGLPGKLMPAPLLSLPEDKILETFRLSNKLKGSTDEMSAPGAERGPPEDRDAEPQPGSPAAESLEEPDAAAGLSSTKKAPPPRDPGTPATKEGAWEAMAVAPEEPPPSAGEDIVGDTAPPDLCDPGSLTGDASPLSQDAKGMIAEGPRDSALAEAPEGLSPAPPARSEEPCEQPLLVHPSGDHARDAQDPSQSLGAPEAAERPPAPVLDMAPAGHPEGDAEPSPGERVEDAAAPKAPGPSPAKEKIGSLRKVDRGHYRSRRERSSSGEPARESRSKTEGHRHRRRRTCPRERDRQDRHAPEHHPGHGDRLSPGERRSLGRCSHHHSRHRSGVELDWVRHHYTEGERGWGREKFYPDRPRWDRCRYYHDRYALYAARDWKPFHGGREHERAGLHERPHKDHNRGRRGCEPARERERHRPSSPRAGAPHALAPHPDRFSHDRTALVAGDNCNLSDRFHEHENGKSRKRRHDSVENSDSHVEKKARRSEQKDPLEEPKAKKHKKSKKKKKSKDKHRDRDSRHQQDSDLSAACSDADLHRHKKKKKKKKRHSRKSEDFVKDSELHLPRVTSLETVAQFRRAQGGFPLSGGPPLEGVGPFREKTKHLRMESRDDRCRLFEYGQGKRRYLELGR
How it was run: (§1)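 Fragment (200 µM) or vehicle was incubated for 3 h with triplicate HEK293T lysate samples of 495 µg, which were then treated with Biotin-Ahx-Ub-VS at 0.5 µM final for 1 h. Labelled DUBs were enriched on NeutrAvidin, digested with LysC and trypsin, and analysed by diaPASEF LC-MS/MS. Values are average log2 fragment/vehicle ratios from an unpaired t-test on global-median-normalised Spectronaut label-free quantities, using proteins with ≥2 unique peptides.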

USP46 = USP46 (UniProt P62068)
USP46, sequence (P62068 whole entry): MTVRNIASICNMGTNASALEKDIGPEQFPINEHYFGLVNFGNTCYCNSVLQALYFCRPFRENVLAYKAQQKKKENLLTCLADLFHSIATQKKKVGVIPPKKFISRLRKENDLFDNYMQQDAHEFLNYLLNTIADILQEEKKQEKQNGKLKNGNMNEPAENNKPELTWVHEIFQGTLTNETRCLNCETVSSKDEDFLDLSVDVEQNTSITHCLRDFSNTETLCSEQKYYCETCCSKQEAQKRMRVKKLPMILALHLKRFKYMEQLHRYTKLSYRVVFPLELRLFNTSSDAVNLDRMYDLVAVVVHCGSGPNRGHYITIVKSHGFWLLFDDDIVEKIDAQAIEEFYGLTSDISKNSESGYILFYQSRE
How it was run: as §1

USP47 = target: T2, USP47 (UniProt Q96K76)
T2 sequence (whole entry): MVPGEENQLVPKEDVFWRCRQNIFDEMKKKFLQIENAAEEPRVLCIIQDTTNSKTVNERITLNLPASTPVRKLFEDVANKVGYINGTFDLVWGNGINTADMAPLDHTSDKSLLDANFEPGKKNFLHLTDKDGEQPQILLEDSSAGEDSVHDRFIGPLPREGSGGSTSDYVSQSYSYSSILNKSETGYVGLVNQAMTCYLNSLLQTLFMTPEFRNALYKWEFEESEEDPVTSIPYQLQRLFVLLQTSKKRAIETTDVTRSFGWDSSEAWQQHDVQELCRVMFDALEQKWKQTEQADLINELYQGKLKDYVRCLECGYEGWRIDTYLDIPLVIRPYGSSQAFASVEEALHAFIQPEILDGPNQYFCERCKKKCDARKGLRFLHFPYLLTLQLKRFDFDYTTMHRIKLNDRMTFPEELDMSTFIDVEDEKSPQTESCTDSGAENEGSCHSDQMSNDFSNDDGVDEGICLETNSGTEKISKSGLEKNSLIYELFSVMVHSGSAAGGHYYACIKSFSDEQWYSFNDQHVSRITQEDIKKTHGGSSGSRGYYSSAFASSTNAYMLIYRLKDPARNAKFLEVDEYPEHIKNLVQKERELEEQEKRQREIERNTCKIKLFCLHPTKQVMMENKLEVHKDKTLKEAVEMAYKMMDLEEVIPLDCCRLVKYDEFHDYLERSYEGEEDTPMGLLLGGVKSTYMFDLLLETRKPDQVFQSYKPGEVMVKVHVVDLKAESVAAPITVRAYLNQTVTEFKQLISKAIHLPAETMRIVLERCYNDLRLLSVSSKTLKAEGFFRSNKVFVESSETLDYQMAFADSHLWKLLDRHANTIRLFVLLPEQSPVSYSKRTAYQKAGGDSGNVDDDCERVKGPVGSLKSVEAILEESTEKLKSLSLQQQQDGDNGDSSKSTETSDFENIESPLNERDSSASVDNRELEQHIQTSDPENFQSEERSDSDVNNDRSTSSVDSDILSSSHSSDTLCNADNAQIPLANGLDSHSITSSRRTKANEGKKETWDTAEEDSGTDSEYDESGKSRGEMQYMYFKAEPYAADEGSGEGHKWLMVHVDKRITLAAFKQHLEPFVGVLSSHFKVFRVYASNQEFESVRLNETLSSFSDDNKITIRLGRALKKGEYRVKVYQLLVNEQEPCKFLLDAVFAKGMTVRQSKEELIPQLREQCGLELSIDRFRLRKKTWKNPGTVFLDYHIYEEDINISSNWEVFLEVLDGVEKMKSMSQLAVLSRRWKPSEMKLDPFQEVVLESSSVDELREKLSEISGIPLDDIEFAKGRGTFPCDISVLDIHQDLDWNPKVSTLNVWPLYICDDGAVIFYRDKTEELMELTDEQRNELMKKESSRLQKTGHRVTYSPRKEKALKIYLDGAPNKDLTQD
How it was run: as §1

USP48 = target: T3, USP48 (UniProt Q86UV5)
T3 sequence (whole entry): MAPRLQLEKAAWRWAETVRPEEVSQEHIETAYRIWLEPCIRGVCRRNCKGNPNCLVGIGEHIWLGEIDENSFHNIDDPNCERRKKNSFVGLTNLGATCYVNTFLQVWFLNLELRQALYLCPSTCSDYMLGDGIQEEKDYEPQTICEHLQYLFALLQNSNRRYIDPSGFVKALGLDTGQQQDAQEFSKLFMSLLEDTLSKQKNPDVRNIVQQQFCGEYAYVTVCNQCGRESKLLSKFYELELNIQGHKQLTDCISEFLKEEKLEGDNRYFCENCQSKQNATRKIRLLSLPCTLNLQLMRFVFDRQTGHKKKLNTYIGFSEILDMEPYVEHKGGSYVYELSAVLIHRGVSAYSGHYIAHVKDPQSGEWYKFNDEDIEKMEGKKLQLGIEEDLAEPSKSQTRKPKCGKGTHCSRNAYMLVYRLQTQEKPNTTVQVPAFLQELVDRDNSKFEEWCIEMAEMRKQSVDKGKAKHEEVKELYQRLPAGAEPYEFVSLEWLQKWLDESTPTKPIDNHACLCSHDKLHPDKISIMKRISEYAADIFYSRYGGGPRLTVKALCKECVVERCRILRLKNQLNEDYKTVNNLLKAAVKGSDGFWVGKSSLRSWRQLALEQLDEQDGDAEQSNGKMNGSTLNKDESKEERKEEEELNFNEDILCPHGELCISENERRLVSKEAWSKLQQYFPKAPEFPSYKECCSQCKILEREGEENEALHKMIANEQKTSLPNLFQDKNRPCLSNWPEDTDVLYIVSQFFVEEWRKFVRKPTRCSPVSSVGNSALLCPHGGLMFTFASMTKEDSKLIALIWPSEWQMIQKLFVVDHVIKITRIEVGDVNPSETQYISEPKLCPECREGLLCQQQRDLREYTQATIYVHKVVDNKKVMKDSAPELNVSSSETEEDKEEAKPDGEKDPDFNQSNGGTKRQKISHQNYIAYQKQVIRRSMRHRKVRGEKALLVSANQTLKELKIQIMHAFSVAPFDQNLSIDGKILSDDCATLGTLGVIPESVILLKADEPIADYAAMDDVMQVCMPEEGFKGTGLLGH
How it was run: as §1

USP5 = target: T4, USP5 (UniProt P45974)
T4 sequence (whole entry): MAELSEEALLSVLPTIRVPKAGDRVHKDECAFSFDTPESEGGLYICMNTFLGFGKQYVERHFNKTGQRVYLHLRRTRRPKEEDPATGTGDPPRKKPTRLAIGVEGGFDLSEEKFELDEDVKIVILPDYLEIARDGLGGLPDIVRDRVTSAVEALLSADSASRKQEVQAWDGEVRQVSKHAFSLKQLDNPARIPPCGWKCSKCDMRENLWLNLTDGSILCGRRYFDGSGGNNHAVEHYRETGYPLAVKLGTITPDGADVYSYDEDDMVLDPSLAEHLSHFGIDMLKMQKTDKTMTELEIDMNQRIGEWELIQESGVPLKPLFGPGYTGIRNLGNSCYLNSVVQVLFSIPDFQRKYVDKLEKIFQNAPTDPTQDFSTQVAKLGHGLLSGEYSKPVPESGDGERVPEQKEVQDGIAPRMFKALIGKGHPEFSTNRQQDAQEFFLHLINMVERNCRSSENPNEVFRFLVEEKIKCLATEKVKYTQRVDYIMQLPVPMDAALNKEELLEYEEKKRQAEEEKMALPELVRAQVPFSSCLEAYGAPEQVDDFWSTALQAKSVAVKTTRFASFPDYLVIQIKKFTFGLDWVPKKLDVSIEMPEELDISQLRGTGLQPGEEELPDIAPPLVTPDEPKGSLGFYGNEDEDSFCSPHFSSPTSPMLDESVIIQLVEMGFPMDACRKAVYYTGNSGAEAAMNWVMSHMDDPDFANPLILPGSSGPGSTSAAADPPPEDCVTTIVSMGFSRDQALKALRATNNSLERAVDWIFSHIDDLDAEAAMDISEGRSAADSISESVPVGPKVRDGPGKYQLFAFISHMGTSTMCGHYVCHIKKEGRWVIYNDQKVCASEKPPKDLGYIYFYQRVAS
How it was run: as §1

USP54 = USP54 (UniProt Q70EL1)
How it was run: as §1

USP7 = USP7 (UniProt Q93009)
USP7, sequence (Q93009 whole entry, looked up): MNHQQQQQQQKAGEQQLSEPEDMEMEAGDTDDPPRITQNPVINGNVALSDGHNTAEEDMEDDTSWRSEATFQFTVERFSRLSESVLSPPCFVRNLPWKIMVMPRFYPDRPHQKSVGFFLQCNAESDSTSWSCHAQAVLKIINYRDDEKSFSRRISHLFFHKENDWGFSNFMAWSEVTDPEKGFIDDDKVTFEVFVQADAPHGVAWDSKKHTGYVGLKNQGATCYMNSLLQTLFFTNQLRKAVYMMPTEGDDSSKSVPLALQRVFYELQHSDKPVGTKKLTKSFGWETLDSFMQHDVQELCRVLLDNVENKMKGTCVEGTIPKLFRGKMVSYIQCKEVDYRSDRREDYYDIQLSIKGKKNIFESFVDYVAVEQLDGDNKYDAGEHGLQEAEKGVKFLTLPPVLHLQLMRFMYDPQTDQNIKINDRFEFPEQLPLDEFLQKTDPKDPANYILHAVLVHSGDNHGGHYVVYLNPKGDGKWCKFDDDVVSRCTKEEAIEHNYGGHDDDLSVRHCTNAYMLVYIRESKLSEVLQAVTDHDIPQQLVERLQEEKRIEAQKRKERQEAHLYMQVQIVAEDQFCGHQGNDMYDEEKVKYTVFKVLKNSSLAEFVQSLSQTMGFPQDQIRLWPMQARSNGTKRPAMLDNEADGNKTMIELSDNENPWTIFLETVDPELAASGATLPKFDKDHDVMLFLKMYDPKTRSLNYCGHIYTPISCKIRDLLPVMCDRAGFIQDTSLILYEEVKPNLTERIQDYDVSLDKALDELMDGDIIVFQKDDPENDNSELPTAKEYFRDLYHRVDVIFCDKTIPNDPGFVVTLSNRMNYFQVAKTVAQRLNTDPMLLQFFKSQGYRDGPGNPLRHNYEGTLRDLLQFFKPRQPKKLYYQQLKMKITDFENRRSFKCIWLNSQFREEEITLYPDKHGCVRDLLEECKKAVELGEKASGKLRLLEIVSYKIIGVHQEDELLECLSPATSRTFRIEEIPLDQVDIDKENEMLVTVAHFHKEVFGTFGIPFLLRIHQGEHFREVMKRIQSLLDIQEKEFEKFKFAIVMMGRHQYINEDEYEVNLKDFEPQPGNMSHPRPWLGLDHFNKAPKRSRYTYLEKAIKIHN
How it was run: as §1

USP8 = target: T5, USP8 (UniProt P40818)
T5 sequence (whole entry): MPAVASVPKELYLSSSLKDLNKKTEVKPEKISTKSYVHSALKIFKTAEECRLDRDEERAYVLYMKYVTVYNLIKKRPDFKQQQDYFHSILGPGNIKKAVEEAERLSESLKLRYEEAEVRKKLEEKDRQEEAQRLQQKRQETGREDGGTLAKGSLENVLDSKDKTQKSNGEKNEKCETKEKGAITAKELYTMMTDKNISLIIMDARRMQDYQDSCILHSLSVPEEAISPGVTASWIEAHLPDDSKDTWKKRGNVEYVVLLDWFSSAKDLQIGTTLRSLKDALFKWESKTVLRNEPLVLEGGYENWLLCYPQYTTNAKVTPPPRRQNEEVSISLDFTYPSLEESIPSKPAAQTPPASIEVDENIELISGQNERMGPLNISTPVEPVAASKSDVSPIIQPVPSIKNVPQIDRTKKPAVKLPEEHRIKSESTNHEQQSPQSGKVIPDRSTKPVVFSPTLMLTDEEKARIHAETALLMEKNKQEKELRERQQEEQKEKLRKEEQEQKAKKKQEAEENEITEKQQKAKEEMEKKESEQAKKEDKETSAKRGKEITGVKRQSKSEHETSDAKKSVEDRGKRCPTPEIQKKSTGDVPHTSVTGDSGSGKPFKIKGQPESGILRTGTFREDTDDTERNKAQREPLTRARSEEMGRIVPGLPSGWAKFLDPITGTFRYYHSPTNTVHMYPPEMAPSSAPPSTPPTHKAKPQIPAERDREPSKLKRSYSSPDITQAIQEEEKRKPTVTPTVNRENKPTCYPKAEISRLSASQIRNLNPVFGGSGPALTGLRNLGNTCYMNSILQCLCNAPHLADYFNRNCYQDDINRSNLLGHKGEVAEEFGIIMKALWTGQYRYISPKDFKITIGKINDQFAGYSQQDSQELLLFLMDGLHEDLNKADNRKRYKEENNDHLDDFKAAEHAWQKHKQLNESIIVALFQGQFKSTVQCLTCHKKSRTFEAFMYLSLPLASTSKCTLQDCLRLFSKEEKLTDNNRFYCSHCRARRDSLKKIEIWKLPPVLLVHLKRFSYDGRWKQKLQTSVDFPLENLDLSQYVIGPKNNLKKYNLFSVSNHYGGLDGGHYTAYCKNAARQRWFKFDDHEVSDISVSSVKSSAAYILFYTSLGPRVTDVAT
How it was run: as §1

USP9X = USP9X (UniProt Q93008)
USP9X, sequence (Q93008 whole entry): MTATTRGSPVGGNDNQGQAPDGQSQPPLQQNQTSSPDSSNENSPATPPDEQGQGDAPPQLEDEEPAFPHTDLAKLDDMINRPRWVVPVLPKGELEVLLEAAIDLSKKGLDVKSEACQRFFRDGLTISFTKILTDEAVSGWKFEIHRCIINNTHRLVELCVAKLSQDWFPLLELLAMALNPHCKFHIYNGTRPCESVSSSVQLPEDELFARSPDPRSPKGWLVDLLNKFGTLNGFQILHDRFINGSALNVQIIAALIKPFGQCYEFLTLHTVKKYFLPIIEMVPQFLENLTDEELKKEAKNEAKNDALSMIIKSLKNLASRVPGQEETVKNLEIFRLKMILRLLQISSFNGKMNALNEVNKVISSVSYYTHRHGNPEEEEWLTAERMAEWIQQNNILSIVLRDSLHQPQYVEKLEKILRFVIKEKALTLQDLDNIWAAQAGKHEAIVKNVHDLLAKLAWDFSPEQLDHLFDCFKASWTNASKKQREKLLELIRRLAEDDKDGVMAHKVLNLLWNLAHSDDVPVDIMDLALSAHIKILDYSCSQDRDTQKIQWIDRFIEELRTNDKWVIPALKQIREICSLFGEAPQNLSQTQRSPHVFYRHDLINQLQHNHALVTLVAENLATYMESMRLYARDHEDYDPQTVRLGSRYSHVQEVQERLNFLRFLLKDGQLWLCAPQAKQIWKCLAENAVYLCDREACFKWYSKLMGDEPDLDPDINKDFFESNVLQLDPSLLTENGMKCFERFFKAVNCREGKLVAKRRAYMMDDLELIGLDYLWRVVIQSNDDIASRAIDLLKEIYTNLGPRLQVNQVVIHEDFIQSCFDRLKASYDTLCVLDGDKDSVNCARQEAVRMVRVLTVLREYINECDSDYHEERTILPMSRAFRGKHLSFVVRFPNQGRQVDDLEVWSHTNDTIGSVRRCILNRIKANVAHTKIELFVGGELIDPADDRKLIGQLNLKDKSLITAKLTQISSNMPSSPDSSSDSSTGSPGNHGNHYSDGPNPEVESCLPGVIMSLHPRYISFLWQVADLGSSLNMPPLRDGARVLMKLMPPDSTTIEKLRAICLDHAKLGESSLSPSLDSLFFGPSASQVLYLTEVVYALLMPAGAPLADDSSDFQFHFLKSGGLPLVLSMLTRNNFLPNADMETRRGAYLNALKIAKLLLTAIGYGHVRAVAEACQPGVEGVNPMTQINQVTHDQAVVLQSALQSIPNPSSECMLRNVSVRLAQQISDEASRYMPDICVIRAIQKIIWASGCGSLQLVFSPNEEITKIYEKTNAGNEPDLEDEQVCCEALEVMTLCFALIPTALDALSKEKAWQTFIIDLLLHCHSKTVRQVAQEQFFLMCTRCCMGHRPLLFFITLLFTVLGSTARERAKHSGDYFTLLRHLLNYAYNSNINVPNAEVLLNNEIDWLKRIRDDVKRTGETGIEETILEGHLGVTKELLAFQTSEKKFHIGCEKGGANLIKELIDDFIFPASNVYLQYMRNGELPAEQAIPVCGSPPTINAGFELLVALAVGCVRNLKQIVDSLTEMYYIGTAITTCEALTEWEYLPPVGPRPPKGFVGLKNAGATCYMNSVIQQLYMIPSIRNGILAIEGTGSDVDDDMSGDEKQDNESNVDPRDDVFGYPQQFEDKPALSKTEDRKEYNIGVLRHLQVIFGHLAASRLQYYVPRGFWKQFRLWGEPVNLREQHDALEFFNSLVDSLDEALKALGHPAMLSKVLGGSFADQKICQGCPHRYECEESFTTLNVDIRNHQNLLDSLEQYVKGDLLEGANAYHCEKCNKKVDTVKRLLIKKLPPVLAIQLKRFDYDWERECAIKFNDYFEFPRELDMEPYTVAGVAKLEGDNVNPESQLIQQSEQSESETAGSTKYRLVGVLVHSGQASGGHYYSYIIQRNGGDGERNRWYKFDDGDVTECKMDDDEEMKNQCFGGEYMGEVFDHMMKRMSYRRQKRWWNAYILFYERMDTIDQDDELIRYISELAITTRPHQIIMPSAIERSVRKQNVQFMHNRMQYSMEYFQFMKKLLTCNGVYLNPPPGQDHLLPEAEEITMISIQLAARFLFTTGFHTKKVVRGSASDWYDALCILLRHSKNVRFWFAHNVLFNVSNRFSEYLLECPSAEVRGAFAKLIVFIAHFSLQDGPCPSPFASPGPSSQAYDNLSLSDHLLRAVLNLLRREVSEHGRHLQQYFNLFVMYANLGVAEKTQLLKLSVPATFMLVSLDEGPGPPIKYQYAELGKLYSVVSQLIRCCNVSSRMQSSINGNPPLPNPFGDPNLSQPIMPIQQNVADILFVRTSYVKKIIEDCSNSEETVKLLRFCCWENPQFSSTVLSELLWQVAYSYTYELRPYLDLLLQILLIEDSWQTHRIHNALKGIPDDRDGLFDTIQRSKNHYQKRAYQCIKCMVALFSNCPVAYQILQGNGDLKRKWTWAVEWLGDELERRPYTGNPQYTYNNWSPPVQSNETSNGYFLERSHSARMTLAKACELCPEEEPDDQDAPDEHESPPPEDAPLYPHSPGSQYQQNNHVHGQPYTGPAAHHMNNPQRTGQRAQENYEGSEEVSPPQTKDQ
How it was run: as §1

UniProt O00487 = target: UniProt O00487
UniProt O00487, sequence (O00487 whole entry): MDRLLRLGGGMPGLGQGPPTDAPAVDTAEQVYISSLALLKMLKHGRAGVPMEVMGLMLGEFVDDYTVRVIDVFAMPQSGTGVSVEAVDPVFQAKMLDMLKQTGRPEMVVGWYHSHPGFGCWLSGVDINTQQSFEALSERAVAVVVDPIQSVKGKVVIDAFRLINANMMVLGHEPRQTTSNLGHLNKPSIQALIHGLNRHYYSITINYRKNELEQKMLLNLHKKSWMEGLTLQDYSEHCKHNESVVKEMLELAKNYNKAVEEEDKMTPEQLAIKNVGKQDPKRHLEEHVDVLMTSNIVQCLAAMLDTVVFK
How it was run: as §1

Measured: log2 ratio of Biotin-Ahx-Ub-VS probe labelling

Cc1noc(C)c1CNC(=O)CCl
inactive: USP42 0.262 | USP46 -0.347 | USP47 0.0132 | USP48 -0.547 | USP5 -0.403 | USP54 1.07 | USP7 -0.406 | USP9X -0.717 | UniProt O00487 -0.395
active: USP8 -1.2

Reference: the supplement of paper PMC11732987, “Enantioselective OTUD7B fragment discovery through chemoproteomics screening and high-throughput optimisation” (Communications Chemistry, 2025)
